Experimental data published in ChEMBL document CHEMBL5308504, “Tm Shift (DSF) assay results for EUbOPEN Chemogenomics Library” (2023).
Several values for one entry are separate records, joined by “and”; a condition that tells them apart may be missing. Equal entries are not always repeated.

Key:
Details in all cases: Compound concentration 20.0 uM, Protein concentration 2.0 uM, Result type QC Liability
[1] = target: Tyrosine-protein kinase ABL1 (Homo sapiens) (UniProt P00519)
[2] = target: Cyclin-dependent kinase 2 (Homo sapiens) (UniProt P24941)
[3] = target: Casein kinase I isoform delta (Homo sapiens) (UniProt P48730)
Chain of Casein kinase I isoform delta (Homo sapiens) (P48730 whole entry, looked up, canonical isoform): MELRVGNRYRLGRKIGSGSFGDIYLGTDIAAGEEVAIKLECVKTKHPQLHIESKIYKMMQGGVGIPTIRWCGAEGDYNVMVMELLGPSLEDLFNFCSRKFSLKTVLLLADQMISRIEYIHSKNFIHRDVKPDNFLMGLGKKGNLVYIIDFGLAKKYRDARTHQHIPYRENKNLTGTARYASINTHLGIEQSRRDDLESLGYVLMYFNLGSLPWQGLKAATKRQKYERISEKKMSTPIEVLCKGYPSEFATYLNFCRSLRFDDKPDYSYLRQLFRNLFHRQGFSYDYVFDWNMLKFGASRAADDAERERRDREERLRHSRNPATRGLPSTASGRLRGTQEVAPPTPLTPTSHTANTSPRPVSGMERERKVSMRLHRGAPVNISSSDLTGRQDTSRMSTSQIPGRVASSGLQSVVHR

[4] = target: Glycogen synthase kinase-3 beta (Homo sapiens) (UniProt P49841)
Chain of Glycogen synthase kinase-3 beta (Homo sapiens) (P49841 whole entry, looked up): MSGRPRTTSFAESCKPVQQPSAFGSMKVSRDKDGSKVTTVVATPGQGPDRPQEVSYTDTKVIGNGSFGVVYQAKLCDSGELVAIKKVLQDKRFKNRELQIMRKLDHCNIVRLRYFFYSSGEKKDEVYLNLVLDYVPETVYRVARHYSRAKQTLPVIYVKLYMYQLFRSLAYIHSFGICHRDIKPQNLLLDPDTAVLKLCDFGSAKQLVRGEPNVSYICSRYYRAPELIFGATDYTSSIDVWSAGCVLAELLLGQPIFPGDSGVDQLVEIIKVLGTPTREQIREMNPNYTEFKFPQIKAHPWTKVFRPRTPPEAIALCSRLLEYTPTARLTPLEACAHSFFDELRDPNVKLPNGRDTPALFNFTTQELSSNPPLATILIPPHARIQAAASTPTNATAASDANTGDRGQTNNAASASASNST

[5] = target: Mitogen-activated protein kinase 1 (Homo sapiens) (UniProt P28482)
Chain of Mitogen-activated protein kinase 1 (Homo sapiens) (P28482 whole entry): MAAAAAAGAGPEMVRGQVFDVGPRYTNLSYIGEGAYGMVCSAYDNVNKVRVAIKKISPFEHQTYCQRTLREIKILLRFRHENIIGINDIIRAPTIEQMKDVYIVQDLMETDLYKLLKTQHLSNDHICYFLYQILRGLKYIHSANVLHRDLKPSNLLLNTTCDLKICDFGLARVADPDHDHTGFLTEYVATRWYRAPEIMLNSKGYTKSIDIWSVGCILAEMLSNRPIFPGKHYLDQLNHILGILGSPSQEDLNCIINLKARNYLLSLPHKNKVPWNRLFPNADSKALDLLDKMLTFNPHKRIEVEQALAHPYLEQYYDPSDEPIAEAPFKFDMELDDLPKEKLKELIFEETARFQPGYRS

[6] = target: T1, Aurora kinase A (Homo sapiens) (UniProt O14965)
T1 sequence (whole entry): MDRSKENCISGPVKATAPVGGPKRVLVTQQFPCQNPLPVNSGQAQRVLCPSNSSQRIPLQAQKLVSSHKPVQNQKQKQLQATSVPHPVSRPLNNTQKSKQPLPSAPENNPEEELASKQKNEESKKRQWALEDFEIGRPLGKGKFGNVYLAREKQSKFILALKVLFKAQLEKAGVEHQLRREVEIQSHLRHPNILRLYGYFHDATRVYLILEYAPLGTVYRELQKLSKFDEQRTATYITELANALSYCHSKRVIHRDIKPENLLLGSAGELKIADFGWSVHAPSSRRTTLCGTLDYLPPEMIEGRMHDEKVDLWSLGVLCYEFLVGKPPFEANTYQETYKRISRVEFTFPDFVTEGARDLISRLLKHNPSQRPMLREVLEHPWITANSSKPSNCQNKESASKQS

Chain of Tyrosine-protein kinase ABL1 (Homo sapiens) (P00519 whole entry): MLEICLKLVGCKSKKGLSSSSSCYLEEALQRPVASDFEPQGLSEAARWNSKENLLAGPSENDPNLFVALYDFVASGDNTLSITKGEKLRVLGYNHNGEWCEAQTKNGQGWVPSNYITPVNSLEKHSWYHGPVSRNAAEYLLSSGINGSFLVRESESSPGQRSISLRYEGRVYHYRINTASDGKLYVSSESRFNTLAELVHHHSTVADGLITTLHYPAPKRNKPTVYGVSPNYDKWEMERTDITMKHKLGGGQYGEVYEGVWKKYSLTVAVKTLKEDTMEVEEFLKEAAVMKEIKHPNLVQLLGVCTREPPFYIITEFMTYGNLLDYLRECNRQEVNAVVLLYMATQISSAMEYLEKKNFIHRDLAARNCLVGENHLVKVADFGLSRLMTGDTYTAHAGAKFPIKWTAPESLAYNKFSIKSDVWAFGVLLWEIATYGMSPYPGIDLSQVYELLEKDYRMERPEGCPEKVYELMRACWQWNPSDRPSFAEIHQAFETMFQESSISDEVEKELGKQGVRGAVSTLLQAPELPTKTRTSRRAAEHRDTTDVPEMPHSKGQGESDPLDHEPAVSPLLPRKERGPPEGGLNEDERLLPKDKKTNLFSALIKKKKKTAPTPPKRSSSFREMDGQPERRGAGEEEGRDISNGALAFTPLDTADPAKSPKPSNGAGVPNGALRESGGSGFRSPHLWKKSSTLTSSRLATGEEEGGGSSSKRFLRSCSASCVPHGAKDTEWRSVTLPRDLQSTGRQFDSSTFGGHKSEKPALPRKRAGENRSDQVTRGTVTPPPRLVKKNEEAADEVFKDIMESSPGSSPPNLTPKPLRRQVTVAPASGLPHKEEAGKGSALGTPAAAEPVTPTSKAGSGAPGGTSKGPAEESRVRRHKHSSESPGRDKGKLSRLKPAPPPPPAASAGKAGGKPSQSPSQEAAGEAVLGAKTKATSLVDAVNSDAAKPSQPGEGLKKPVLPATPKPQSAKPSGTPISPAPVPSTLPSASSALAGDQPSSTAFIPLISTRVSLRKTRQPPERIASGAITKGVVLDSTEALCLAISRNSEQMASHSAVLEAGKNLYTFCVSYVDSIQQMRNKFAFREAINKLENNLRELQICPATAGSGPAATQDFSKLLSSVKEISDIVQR

Compound | ΔTm [1] | ΔTm [2] | ΔTm [3] | ΔTm [4] | ΔTm [5] | ΔTm [6]
CC(=O)c1ccc2c(c1)/C(=C(/NC1CCN(C)CC1)c1ccc3c(c1)OCO3)C(=O)N2 | 0.16 °C | 4.87 °C | 2.46 °C | 15.5 °C | 0.57 °C | 0.78 °C
Cc1cc(-c2cc3ncccc3c(OC[C@H]3CCCNC3)n2)ccc1N(C)C | 5.72 °C | 0.38 °C | 2.65 °C | 1.68 °C | 0.09 °C | 7.37 °C
COc1cc(C(=O)NCCOCCOCCOCC(=O)N[C@H](C(=O)N2C[C@H](O)C[C@H]2C(=O)NCc2ccc(-c3scnc3C)cc2)C(C)(C)C)ccc1Nc1ncc(C(F)(F)F)c(Oc2cccc3c2C(=O)CC3)n1 | -0.62 °C | -0.81 °C | 0.41 °C | 0 °C | -8.23 °C | 1.75 °C
CS(=O)(=O)c1cc(C2(NC(=O)c3cncc4c3cnn4-c3ccc(F)cc3)CC2)ccn1 | 0.11 °C | 0.77 °C | 0.73 °C | -0.04 °C | -0.47 °C | 0.05 °C
CN(C)C(=O)Cn1cc(-c2ccc(-c3nnc4ccccn34)cc2)cn1 | -0.4 °C | 0.44 °C | 0.44 °C | -0.7 °C | 0.27 °C | -0.04 °C
CCS(=O)(=O)c1ccc(OC)c(Nc2ncc(-c3cccc(F)c3)o2)c1 | 2.1 °C | 0.14 °C | -0.13 °C | -1.15 °C | 0.11 °C | 0.2 °C
CC(C)(C#Cc1ccc(NC(=O)COc2ccccc2C(=O)c2ccccc2)c(Cl)c1)C(=O)O | 0.32 °C | -1.47 °C | -0.18 °C | 0 °C | -0.94 °C | 0.27 °C
CCC(C)(C)CC[C@H](NC(=O)N1CCOCC1)C(=O)NC1(C#N)CCN(C)CC1 | -0.14 °C | 0.95 °C | 0.34 °C | 0.11 °C | 0.54 °C | 0.69 °C
Cc1ccc(NC(=O)c2ccc(CN3CC[C@H](N(C)C)C3)c(C(F)(F)F)c2)cc1Nc1nccc(-c2cncnc2)n1 | 17.6 °C | 0.7 °C | 0.73 °C | 0.08 °C | 0.9 °C | 0.26 °C
C=CC1C[C@]1(NC(=O)[C@@H]1C[C@@H](Oc2cc(-c3csc(NC(=O)C(C)C)n3)nc3c(Br)c(OC)ccc23)CN1C(=O)[C@@H](NC(=O)OC1CCCC1)C(C)(C)C)C(=O)O (stereo not given in full) | 0.33 °C | 0.56 °C | 0 °C | -2.17 °C | -1.13 °C | 0.81 °C
O=C(O)CCCCN(CCc1ccccc1OCc1ccc(CCc2ccccc2)cc1)Cc1ccc(C(=O)O)cc1 | -0.26 °C | 0.13 °C | -0.05 °C | -0.16 °C | -0.08 °C | -0.23 °C
CCS(=O)(=O)c1cc2cc(C[C@@](O)(CC(C)(C)c3ccc(F)cc3C(N)=O)C(F)(F)F)[nH]c2cn1 | -0.47 °C and 0.04 °C | 0.64 °C and 0.86 °C | 0.37 °C and 0.15 °C | -0.42 °C and -0.19 °C | -0.08 °C and 0.35 °C | -0.24 °C and 0.19 °C
COc1cc2nc(-c3cc(F)ccc3O)nc(N[C@@H]3CNC[C@H]3C(C)(C)O)c2cc1OC | 2.31 °C | 3.24 °C | 4.64 °C | 3.22 °C | 3 °C | 3.06 °C
Nc1ncnc2c1c(COc1cccc(Cl)c1)nn2C1CCOCC1 | 1.95 °C | 0.26 °C | 3.79 °C | 0.11 °C | 0.21 °C | -4.79 °C
CN1CCN(C(=O)c2ccc(N(C)c3ncc(C(F)(F)F)c(N[C@@H]4CCC[C@@H]4C(N)=O)n3)cc2)CC1 | -0.2 °C | 0.48 °C | 0.31 °C | 0.51 °C | 0.25 °C | -0.13 °C
CC(C)Oc1ccc(Cc2ccc(NC3=NCCN3)cc2)cc1 | 0.13 °C | 0.19 °C | -0.09 °C | -0.57 °C | -0.5 °C | -0.48 °C
C[C@@H]1Cc2c([nH]c3ccccc23)[C@@H](c2c(F)cc(/C=C/C(=O)O)cc2F)N1CC(C)(C)F | -0.24 °C | -0.07 °C | 0.64 °C | 0 °C | 0.55 °C | -0.16 °C
CCNc1ccc(-c2nn(-c3ccccc3C)c3c2C(C)Cc2nc(NC(=O)OC)sc2-3)cn1 (stereo not given) | 0.34 °C | 0.64 °C | 0.19 °C | -0.97 °C | -0.13 °C | 1.08 °C
CCCCc1c(-c2ccccc2)nc(N)nc1-c1ccc(OCc2ccccc2)c(F)c1F | -0.08 °C | -0.31 °C | -3.97 °C | -3.51 °C | 0 °C | -1.37 °C
CN(C)CCCNc1ccnc(Nc2cccc(Cl)c2)n1 | 2.74 °C | 2.3 °C | 0.78 °C | 6.75 °C | 0.51 °C | 2.26 °C
CC(=O)c1c(C)c2cnc(Nc3ccc(N4CCNCC4)cn3)nc2n(C2CCCC2)c1=O | 0.35 °C and -0.02 °C | 1.06 °C and 0.93 °C | 0.19 °C and 0.01 °C | 0.23 °C and 0.63 °C | 0.09 °C and 0.31 °C | -0.85 °C and 0.31 °C
COc1ccc(-c2csc(NC(=O)[C@H]3CCCCN3S(=O)(=O)c3ccc(C)cc3)n2)cc1 | 0.82 °C | 0.77 °C | 2.05 °C | 9.29 °C | -0.89 °C | 0.39 °C
Cc1nc2ccc(Cl)cc2c(-c2ccccc2)c1CC(=O)O | 0.63 °C | 0.84 °C | 0.35 °C | 0.14 °C | 0.28 °C | 0.17 °C
CC[C@@H](Nc1c(C#N)c(-c2ccc(-c3cccc(C)c3F)cc2)nc2cnccc12)C(=O)O | 1.07 °C | -0.82 °C | -0.63 °C | 0.06 °C | -0.07 °C | 5.1 °C
Fc1ccc(-c2nc(-c3ccc4ccccc4c3F)[nH]c2-c2ccncc2)cc1 | 4.64 °C | -0.5 °C | 4.6 °C | 8.59 °C | 0.03 °C | 0.26 °C
